Experiment [1] is described as follows: Quantitative High-Throughput drug screen in 47 multiple myeloma cell lines against the NCATS MIPE library collection: FR4_PLB cell viability assay (AID 1918924; note: nearly all actives have a fitted effect of over 35% in size). A digest of the protocol:
(§1)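 Viability readout: CellTiter-Glo luminescence following 5 min room-temperature incubation with reagent. Prior exposure: 48 h, 37C, humidified 5% CO2, 500 cells per well.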

Experiment [2] in a line: Quantitative High-Throughput drug screen in 47 multiple myeloma cell lines against the NCATS MIPE library collection: Delta47_JCRB cell viability assay (AID 1918925; note: nearly all actives have a fitted effect of over 45% in size). The method, boiled down:
(§2)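 qHTS of the MIPE 4.0 collection: 500 myeloma cells/well, 48 h drug exposure at 37C in 5% CO2, then CellTiter-Glo for 5 min at room temperature before luminescence reading.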

The nature of experiment [3]: Quantitative High-Throughput drug screen in 47 multiple myeloma cell lines against the NCATS MIPE library collection: EJM_DSMZ cell viability assay (AID 1918926; note: nearly all actives have a fitted effect of over 30% in size). A digest of the protocol: as §2
A short description of experiment [4]: Quantitative High-Throughput drug screen in 47 multiple myeloma cell lines against the NCATS MIPE library collection: AMO1_DSMZ cell viability assay (AID 1918927; note: nearly all actives have a fitted effect of over 30% in size). The method, boiled down:
as §2

A short description of experiment [5]: Quantitative High-Throughput drug screen in 47 multiple myeloma cell lines against the NCATS MIPE library collection: ARP1_JJKsccF8 cell viability assay (AID 1918928; note: nearly all actives have a fitted effect of over 40% in size). The method, boiled down: (§3)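 ATP readout (CellTiter-Glo), 48 h drug incubation, 37 °C/5% CO2, 500 cells per well; normalisation to DMSO (100%) and media-only (0%) controls.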
Experiment [6] is described as follows: Quantitative High-Throughput drug screen in 47 multiple myeloma cell lines against the NCATS MIPE library collection: Karpas620_DSMZ cell viability assay (AID 1918959). Note: nearly all actives have a fitted effect of over 30% in size. A digest of the protocol: as §1
Experiment [7] can be described thus: Quantitative High-Throughput drug screen in 47 multiple myeloma cell lines against the NCATS MIPE library collection: KMM1_JCRB cell viability assay (AID 1918960). Note: nearly all actives have a fitted effect of over 30% in size. The method, boiled down:
as §3

The nature of experiment [8]: Quantitative High-Throughput drug screen in 47 multiple myeloma cell lines against the NCATS MIPE library collection: ARD_JJKsccE7 cell viability assay (AID 1918929). The method, boiled down: as §2

SMILES strings stand for the structures. Results filed as inconclusive are left out. Active and inactive are the calls of the source. Calls come from the whole dose curve; as a rule, active = well fitted cell-killing curve with a large enough effect; inconclusive = small, poorly fitted or top-dose-only effect, or effect the other way; inactive = no such curve, though single readings can be large or run the other way.
Potency is the fitted concentration of half-maximal effect.

For `C=CCNC1=C2C[C@@H](C)C[C@H](OC)[C@@H](O)[C@@H](C)C=C(C)[C@H](OC(N)=O)[C@@H](OC)C=CC=C(C)C(=O)NC(=CC1=O)C2=O`, the Potency in experiment [1] was 662 nM (active); in experiment [2], 1050 nM (active); in experiment [3] it was 4180 nM (active); in experiment [4], 93.5 nM (active); in experiment [5], 148 nM (active); in experiment [6], 1870 nM (active). In addition, the Potency in experiment [7] was 148 nM (active).
With `CC(=O)O[C@H]1C[C@@H]2CC[C@H]3[C@H]4C[C@H]([N+]5(C)CCCCC5)[C@@H](OC(C)=O)[C@@]4(C)CC[C@@H]3[C@@]2(C)C[C@H]1N1CCCCC1`, the Potency entry in experiment [1], in experiment [2], in experiment [3], in experiment [4], in experiment [8] and in experiment [7] was “inactive” in each case.
`CO[C@@H]1[C@@H](O)[C@H](O)[C@@H](n2c3c(Cl)cccc3c3c4c(c5c6cccc(Cl)c6[nH]c5c32)C(=O)NC4=O)O[C@@H]1CO`: the Potency in experiment [1] is 3320 nM (active); in experiment [2], 590 nM (active); in experiment [3], 2640 nM (active); in experiment [4] it was 166 nM (active); in experiment [8], 5260 nM (active); in experiment [6] it was 1480 nM (active). The Potency in experiment [7] is 264 nM (active).
For the compound `N#CC(=Cc1ccc(O)c(O)c1)C(=O)NCc1ccccc1`, the Potency in experiment [1] is 5260 nM (active); in experiment [2], 1660 nM (active); in experiment [3] it was 14800 nM (active). Also, the Potency result in experiment [4], in experiment [6] and in experiment [7] was “inactive” in each case.
Turning to `CC[C@H]1OC(=O)[C@H](C)[C@@H](O[C@H]2C[C@@](C)(OC)[C@@H](O)[C@H](C)O2)[C@H](C)[C@@H](O[C@@H]2O[C@H](C)C[C@H](N(C)C)[C@@H]2O)[C@](C)(OC)C[C@@H](C)C(=O)[C@H](C)[C@@H](O)[C@]1(C)O`, the Potency result in experiment [1], in experiment [2], in experiment [3], in experiment [4], in experiment [5] and in experiment [6] was “inactive” throughout. Also, the Potency entry in experiment [7] was “inactive”.
For the compound `CCCNC(=O)[C@H]1O[C@H]1C(=O)N[C@H](C(=O)N1CCC[C@@H]1C(=O)OC)C(C)CC` (some centres undefined), the Potency in experiment [1] is 8330 nM (active); in experiment [2], 13200 nM (active); in experiment [3], 5900 nM (active); in experiment [4], 4690 nM (active); in experiment [5], 8330 nM (active); in experiment [6] it was 5900 nM (active). Besides, in experiment [7], the Potency was 9350 nM (active).
Regarding `C[C@H](NC(=O)C(C#N)=Cc1cccc(Br)n1)c1ccccc1`, the Potency is 3720 nM (active) in experiment [1]; 2090 nM (active) in experiment [2]; 1660 nM (active) in experiment [3]; 13200 nM (active) in experiment [4]; 5900 nM (active) in experiment [5]; 11800 nM (active) in experiment [6]. In addition, the Potency in experiment [7] was 10500 nM (active).
Take `CCCCCN=C(N)NN=Cc1c[nH]c2ccc(OC)cc12`: the Potency in experiment [1] was 2350 nM (active); in experiment [2], 13200 nM (active); in experiment [3] it was 13200 nM (active); in experiment [4], 1320 nM (active); in experiment [8], 2960 nM (active).
As for `CC1(C)CC(O)CC(C)(C)N1[O]`, the Potency result in experiment [1], in experiment [2], in experiment [3], in experiment [4], in experiment [6] and in experiment [7] was “inactive” throughout.
Consider `CC(=O)[C@]1(O)Cc2c(O)c3c(c(O)c2[C@@H](O[C@H]2C[C@H](N)[C@@H](O)[C@H](C)O2)C1)C(=O)c1ccccc1C3=O`, for which the Potency was 469 nM (active) in experiment [1]; 105 nM (active) in experiment [2]; 118 nM (active) in experiment [3]; 833 nM (active) in experiment [4]; 264 nM (active) in experiment [5]; 2090 nM (active) in experiment [6].
Consider `CC(C)(O)Cn1c(NC(=O)c2ccc(-c3cn[nH]c3)s2)nc2cc(CN3CCOCC3)ccc21`, for which the Potency is 743 nM (active) in experiment [1]; 833 nM (active) in experiment [2]; 1050 nM (active) in experiment [3]; 469 nM (active) in experiment [4]; 469 nM (active) in experiment [8]; 662 nM (active) in experiment [6]. The Potency in experiment [7] was 743 nM (active).
Regarding `CCc1cnn2c(NCc3ccc[n+]([O-])c3)cc(N3CCCC[C@@H]3CCO)nc12`, the Potency in experiment [1] was 18.7 nM (active); in experiment [2] it was 33.2 nM (active); in experiment [3], 18.7 nM (active); in experiment [4] it was 23.5 nM (active); in experiment [5] it was 26.4 nM (active); in experiment [6], 33.2 nM (active). Also, in experiment [7], the Potency is 14.8 nM (active).
`CCN(CC)CCNC(=O)c1c(C)[nH]c(C=C2C(=O)Nc3ccc(F)cc32)c1C`: the Potency in experiment [1] was 10800 nM (active); in experiment [2], 1520 nM (active); in experiment [3] it was 12100 nM (active); in experiment [4], 3400 nM (active); in experiment [5], 4810 nM (active); in experiment [6], 4810 nM (active). Besides, the Potency in experiment [7] was 3820 nM (active).
For the compound `COc1cccc2c1C(=O)c1c(O)c3c(c(O)c1C2=O)C[C@@](O)(C(C)=O)C[C@H]3O[C@H]1C[C@H](N)[C@H](O)[C@H](C)O1`, the Potency in experiment [1] is 132 nM (active); in experiment [2], 41.8 nM (active); in experiment [3], 105 nM (active); in experiment [4], 118 nM (active); in experiment [5], 59 nM (active); in experiment [6], 66.2 nM (active). Further, the Potency in experiment [7] was 74.3 nM (active).
As to `N#CC(=C(N)Sc1ccc(N)cc1)c1ccccc1C(F)(F)F`, the Potency entry in experiment [1] and in experiment [3] was “inactive” in each case. In addition, the Potency was 5900 nM (active) in experiment [2] and 14800 nM (active) in experiment [5].
Take `CCOc1cc2ncc(C#N)c(Nc3ccc(OCc4ccccn4)c(Cl)c3)c2cc1NC(=O)C=CCN(C)C`: the Potency in experiment [1] was 2350 nM (active); in experiment [2], 590 nM (active); in experiment [3] it was 372 nM (active); in experiment [4], 93.5 nM (active); in experiment [5], 14800 nM (active); in experiment [7] it was 935 nM (active).
For the compound `C[C@H]1C[C@H]2[C@@H]3CCC4=CC(=O)C=C[C@]4(C)[C@@H]3C(=O)C[C@]2(C)[C@@]1(O)C(=O)CO`, the Potency entry in experiment [1], in experiment [2], in experiment [3], in experiment [4], in experiment [8] and in experiment [6] was “inactive” each time. Besides, the Potency result in experiment [7] was “inactive”.
For the compound `O=C(O)C=Cc1ccc(Cn2ccnc2)cc1`, the Potency entry in experiment [1], in experiment [2], in experiment [3], in experiment [8], in experiment [6] and in experiment [7] was “inactive” each time. In experiment [4], the Potency is 372 nM (active).
In the case of `COc1cc(C=CC(=O)CC(=O)C=Cc2ccc(O)c(OC)c2)ccc1O`, the Potency in experiment [1] was 10800 nM (active); in experiment [2], 4290 nM (active); in experiment [3], 21500 nM (active); in experiment [4], 5400 nM (active); in experiment [8], 6050 nM (active); in experiment [6] it was 3400 nM (active).
Regarding `C=CC[C@@H]1C=C(C)C[C@H](C)C[C@H](OC)[C@H]2O[C@@](O)(C(=O)C(=O)N3CCCC[C@H]3C(=O)O[C@H](C(C)=C[C@@H]3CC[C@H](O)[C@H](OC)C3)[C@@H](C)[C@@H](O)CC1=O)[C@@H](C)C[C@@H]2OC`, the Potency is 2640 nM (active) in experiment [1]; 1870 nM (active) in experiment [2]; 2640 nM (active) in experiment [4]; 2090 nM (active) in experiment [5]; 1480 nM (active) in experiment [6]; 2090 nM (active) in experiment [7].
Turning to `CN[C@@H]1C[C@H]2O[C@@](C)([C@H]1OC)n1c3ccccc3c3c4c(c5c6ccccc6n2c5c31)C(=O)N[C@H]4O`, the Potency in experiment [1] was 2090 nM (active); in experiment [3], 526 nM (active); in experiment [4], 332 nM (active); in experiment [5], 833 nM (active); in experiment [8] it was 148 nM (active); in experiment [6], 590 nM (active).
Consider `CC(=O)N[C@@H]1[C@H](O[C@@H]2c3ccc(c(Cl)c3)Oc3cc4cc(c3O[C@H]3O[C@H](CO)[C@@H](O)[C@H](O)[C@H]3NC(=O)CCCCCCCC(C)C)Oc3ccc(cc3Cl)C[C@H]3NC(=O)[C@H](N)c5ccc(O)c(c5)Oc5cc(O)cc(c5)[C@H](NC3=O)C(=O)N[C@H]4C(=O)N[C@H]3C(=O)N[C@@H]2C(=O)N[C@@H](C(=O)O)c2cc(O)cc(O[C@H]4O[C@H](CO)[C@@H](O)[C@H](O)[C@H]4O)c2-c2cc3ccc2O)O[C@H](CO)[C@@H](O)[C@@H]1O`, for which the Potency entry in experiment [1], in experiment [3], in experiment [4], in experiment [5], in experiment [8] and in experiment [6] was “inactive” each time.
As for `COc1cc(N2CCC(C(N)=O)CC2)ccc1Nc1nc(N)c(Cl)c(Nc2ccccc2S(=O)(=O)C(C)C)n1`, the Potency in experiment [1] is 14800 nM (active); in experiment [3], 105 nM (active); in experiment [4], 5260 nM (active); in experiment [5] it was 1320 nM (active); in experiment [8], 59 nM (active).
Take `NS(=O)(=O)OC[C@@H]1C[C@@H](n2ccc3c(N[C@H]4CCc5ccccc54)ncnc32)C[C@H]1O`: the Potency is 9350 nM (active) in experiment [1], 526 nM (active) in experiment [2] and 296 nM (active) in experiment [4].
Take `O=c1[nH]c(=O)n([C@H]2C[C@@H](O)[C@@H](CO)O2)cc1F`: the Potency in experiment [1] is 13200 nM (active); in experiment [2], 18700 nM (active); in experiment [4] it was 1660 nM (active); in experiment [5] it was 5260 nM (active); in experiment [8], 23500 nM (active); in experiment [7] it was 1660 nM (active).

The record behind these values is PubChem BioAssay (NCATS).
